Measurements reported in the supplement of paper PMC13380429.
Counter-ions that a name gives are not always drawn. Unmarked numbers belong to inactive results.

Test system: Vero E6 infected with SARS-CoV-2
Assay: inhibition of SARS-CoV-2 cytopathic effect; higher = more antiviral protection, active = above 15
Details: 48 h

| SMILES | inhibition of SARS-CoV-2 cytopathic effect (1 nM) [%] | inhibition of SARS-CoV-2 cytopathic effect (8.33 nM) [%] | inhibition of SARS-CoV-2 cytopathic effect (100 nM) [%] | inhibition of SARS-CoV-2 cytopathic effect (833.33 nM) [%] | inhibition of SARS-CoV-2 cytopathic effect (10000 nM) |
| --- | --- | --- | --- | --- | --- |
| CCSC(=N)N [EIT-hydrobromide] | 0.03 | -1.2 | -0.94 | -0.69 | -1.4% |
| O=c1[nH]c(=O)c2ccccc2o1 [carsalam] | -1.46 | 0.95 | 4.79 | 0.99 | 4.32% |
| CCCOc1ccc2[nH]cc(C3=CCNCC3)c2n1 | 2.78 | 1.38 | -1.41 | 2.78 | -1.56% |
| C=CC(=O)Nc1cccc(Oc2nc(Nc3ccc(N4CCN(C)CC4)cc3)ncc2Cl)c1 | -1.99 | 1.76 | -2.31 | -12.8 | -1.76% |
| Cc1cn([C@@H]2C[C@@H](O)[C@H](CO)O2)c(=O)[nH]c1=O [telbivudine] | 1 | -1.65 | -1.15 | -0.26 | 2.12% |
| Cc1oc(-c2ccccc2)nc1CCC(=O)c1ccc(CC2SC(=O)NC2=O)cc1 (stereo not given) [darglitazone] | 2.44 | 3.08 | -5.6 | -5.76 | -1.67% |
| CCC(CC)[C@H](NC(C)=O)[C@@H]1[C@H](O)[C@@H](C(=O)O)C[C@H]1NC(=N)N [peramivir] | -2.46 | -0.07 | 0.34 | 0.01 | -0.82% |
| CCC[C@@H]1C[C@@H](C(=O)N[C@@H]([C@H]2O[C@H](SC)[C@H](OP(=O)(O)O)[C@@H](O)[C@H]2O)[C@H](C)Cl)N(C)C1 [Clindamycin phosphate] | 2.18 | -1.74 | 2.16 | 1.59 | 0.27% |
| CN(C)CCC(c1ccc(Br)cc1)c1ccccn1 (stereo not given) [brompheniramine] | 4.45 | 3.77 | -3.1 | -0.09 | -4.65% |
| N=C(N)NC(=N)Nc1cccc(Cl)c1 [m-chlorophenylbiguanide] | 4.17 | 4.54 | 0.58 | -7.74 | -1.2% |
| Cn1ccc2cc(NC(=O)Nc3cccnc3)ccc21 | -1.98 | -2.46 | 0.51 | -1.88 | 1.94% |
| Oc1ccc2[nH]cc(C3=CCNCC3)c2n1 | 6.34 | 6.88 | -4.05 | -1.7 | -2.6% |
| O=C(c1cccc(Cl)c1F)N1CCN(Cc2cccc(Nc3nccs3)n2)CC1 | -0.75 | -9.29 | 0.91 | -4.51 | -1.08% |
| O=C1NCCN1c1ncc([N+](=O)[O-])s1 [niridazole] | 0.2 | -2.07 | -4.84 | -1.39 | -4.56% |
| CCCN1CCCC[C@H]1C(=O)Nc1c(C)cccc1C [ropivacaine] | 1.32 | 1.42 | 2.5 | 3.09 | -1.63% |
| CC1CCc2cc(F)cc3c(=O)c(C(=O)O)cn1c23 (stereo not given) [flumequine] | -0.77 | 0.46 | -0.95 | -0.27 | -0.64% |
| CC(=O)O[C@]1(C(C)=O)CC[C@H]2[C@@H]3C[C@H](C)C4=CC(=O)CC[C@]4(C)[C@H]3CC[C@@]21C [medroxyprogesterone-acetate] | 1.02 | 0.71 | -1.14 | 2.58 | 6.49% |
| CCCC[C@@]1(C2CCCC2)Cc2cc(OCCCC(=O)O)c(Cl)c(Cl)c2C1=O | 2.56 | 0.21 | 0.81 | 2.21 | 2.61% |
| CC(C)(O)C(=O)N1CCN(c2ccc(C(F)(F)F)c(C3=C(c4c[nH]c5ccccc45)C(=O)NC3=O)c2)CC1 | -0.88 | -0.68 | -5.41 | -0.21 | 4.03% |
| O=C(NOCCO)c1ccc2cncn2c1Nc1ccc(I)cc1F | -1.68 | -5.37 | -12.8 | -14.4 | -13.2% |

| SMILES | inhibition of SARS-CoV-2 cytopathic effect (1 nM) [%] | inhibition of SARS-CoV-2 cytopathic effect (8.33 nM) [%] | inhibition of SARS-CoV-2 cytopathic effect (100 nM) [%] | inhibition of SARS-CoV-2 cytopathic effect (833.33 nM) [%] | inhibition of SARS-CoV-2 cytopathic effect (10000 nM) |
| --- | --- | --- | --- | --- | --- |
| CCOc1cc2ncc(C#N)c(Nc3ccc(F)c(Cl)c3)c2cc1NC(=O)/C=C/CN(C)C [pelitinib] | -2.05 | -5.13 | -7.91 | -5.27 | 2.95% |
| CCN(CC)CC1CCCCN1CC(=O)N1c2ccccc2C(=O)Nc2cccnc21 (stereo not given) [otenzepad] | 2.23 | 3.08 | -0.68 | 5.55 | 0.04% |
| CN(C)C(=O)n1nnnc1Cc1ccc(-c2ccccc2)cc1 | -1.07 | 2.48 | 0.66 | 2.07 | 1.15% |
| Nc1ncnc2c1ncn2[C@@H]1O[C@H](CO)[C@@H](O)[C@H]1O [adenosine] | 2.02 | 3.5 | 0.67 | -1.84 | 1.06% |
| Cc1ccc(NC(=O)C(C)C)cc1C1CCN(Cc2ccc(Oc3ccc(F)c(F)c3)cc2)CC1 | -0.1 | -1.41 | -2.07 | -4.89 | -10.5% |
| O=c1[nH]c2cc(C(F)(F)F)c(N3CCOCC3)cc2n(CP(=O)(O)O)c1=O | 0.45 | 0.83 | -1.59 | 1.35 | -2.92% |
| CNCc1ccc(C)c(NC(=O)c2ccc(Nc3nc(-c4ccccc4)c4ccccc4n3)cc2)c1 | -4.56 | -2.52 | -1.92 | -1.96 | 61.3% (active) |
| CC1(C)S[C@@H]2[C@H](NC(=O)[C@H](NC(=O)N3CCN(S(C)(=O)=O)C3=O)c3ccccc3)C(=O)N2[C@H]1C(=O)O [mezlocillin] | -0.34 | 0.68 | -1.11 | -0.82 | 0.79% |
| CC(=O)N(CC(O)CN(C(C)=O)c1c(I)c(C(=O)NCC(O)CO)c(I)c(C(=O)NCC(O)CO)c1I)c1c(I)c(C(=O)NCC(O)CO)c(I)c(C(=O)NCC(O)CO)c1I (stereo not given) [iodixanol] | -1.14 | 3.23 | 2.34 | -0.66 | -1.88% |
| O=S1(=O)N[C@H]2CCCN2c2ccccc21 | -9.82 | -6.86 | -6.43 | -8.3 | -12.2% |
| COC(=O)c1ccc2c(c1)NC(=O)/C2=C(\Nc1ccc(N(C)C(=O)CN2CCN(C)CC2)cc1)c1ccccc1 [nintedanib] | -1.36 | -3 | -0.71 | 0.19 | 0% |
| N#CC[C@@H](C1CCCC1)n1cc(-c2ncnc3[nH]ccc23)cn1 [ruxolitinib-(S)] | -2.23 | -0.87 | -1.21 | 0.43 | -3.24% |
| CSC[C@H](N)C(=O)O [S-methylcysteine] | 4.21 | 3.63 | 1.96 | -0.82 | 0.31% |
| O=C(c1ccccn1)c1cnn2c(-c3ccncc3)ccnc12 [ocinaplon] | 0.32 | -1.43 | -0.52 | -3.04 | -0.62% |
| N[C@@H](CCC(=O)N[C@@H](CS)C(=O)NCC(=O)O)C(=O)O [glutathione] | 0.94 | 0.93 | 1.6 | -0.69 | 1.39% |
| Cc1ncc(C[n+]2csc(CCO)c2C)c(N)n1 [thiamine] | -3.81 | -0.57 | -1.61 | -1.44 | 0.13% |
| COc1cc2c(cc1OC)C1CC(=O)C(CC(C)C)CN1CC2 (stereo not given) [tetrabenazine] | -2.11 | 0.64 | 1.22 | 2.22 | 0.85% |
| C=C1CC[C@@]2(O)[C@H]3Cc4ccc(O)c5c4[C@@]2(CCN3CC2CC2)[C@H]1O5 [nalmefene] | 1.67 | 1.64 | 2.15 | -1.46 | -3.45% |
| CCCC(=O)O[C@]1(C(=O)COC(C)=O)CC[C@H]2[C@@H]3C[C@H](F)C4=CC(=O)C=C[C@]4(C)[C@@]3(F)[C@@H](O)C[C@@]21C [difluprednate] | 1.05 | 1.55 | 1.52 | 1.03 | 6.96% |
